Common to all, as to assay: NCI-60 one-dose screen, 48 h (100 = growth as untreated, 0 = no growth, -100 = all killed)
Conditions in all cases: 10 µM unless noted

For test [1], the system named is NCI-H23 lung.
Test [2] has as its system NCI-H226 lung.
The test system of test [3] is NCI-H322M lung.
In test [4] the test system is HOP-62 NSCLC.
For test [5], the system named is NCI-H460 lung.
Test [6] concerns HOP-92 NSCLC.
Test [7] has as its system A549/ATCC NSCLC.
Test [8] deals with 786-0 renal.
For test [9], the system named is COLO 205 colon.
The subject of test [10] is NCI-H522 lung.

This passage reports growth results from PubChem BioAssay (NCI).

Molecules are shown by their SMILES. About 83,000 compounds went through this panel and 20% of them were active in at least one assay; those are over-represented in the sample as a whole.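 Testing used 96-well plates and a 48-hour single-concentration exposure. Example: -40 means 40% of the starting cells died.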 Unmarked numbers belong to inactive results. Active and inactive are the calls of the source. The calls were made as follows: active = growth percent below 10; inactive = the rest.

`Cc1csc(-c2ccc3c(c2)COC3(CCCN(C)C)c2ccc(F)cc2)c1` (configuration not stated): the growth in test [1] was 88.9%; in test [2], 95.8%; in [3], 77%; in test [4], -64.4% (active); in [5], -45.7% (active); in [6] it was 34.3%. The growth is 31.3% in test [7], 61.8% in test [8] and -69.1% (active) in test [9].

For the molecule `CN(CSc1ccc(Cl)cc1)c1ccc(CSc2ccc(Cl)cc2)cc1`, the growth is 90.6% in [1]; 43.3% in [2]; 86.4% in [3]; 118% in test [4]; 62% in test [5]; 57.2% in [6]. Further, the growth was 32% in test [10], 50.5% in test [7], 31.6% in test [8] and 41% in test [9].

Regarding `COc1cc(-c2c(C#N)c(-c3cccs3)nc3c2c(-c2ccccc2)nn3-c2ccccc2)ccc1O`, the growth in test [1] was 98.4%; in test [2], 91.2%; in test [3], 96.6%; in test [4], 74.5%; in test [5], 77.5%; in test [6] it was 93.5%. Also, the figures for the growth in [7], in test [8] and in test [9] were 58.3%, 85.4% and 89.7%, respectively.

For `CC1(C)C(=O)/C(=C\c2ccccn2)C[C@]2(C)[C@H]3CC[C@@H]4[C@@H](C(=O)/C=C/c5ccccn5)CC[C@@]4(C)[C@]3(C)CC[C@@H]12`, the growth in test [1] is -49.2% (active); in test [2], -33.8% (active); in test [3] it was 21.3%; in [4] it was -26.7% (active); in test [5], -36.2% (active); in test [6], -31.9% (active). Also, the figures for the growth in [7], in test [8] and in test [9] were 5.27% (active), -69.4% (active) and -34.4% (active), respectively.

Take `O=C(NO)c1ccc(Cn2c(=O)n(CCc3ccc(O)cc3)c(=O)c3ccccc32)cc1`: the growth in [1] was -8.51% (active); in test [2] it was 82.5%; in test [3] it was 80.4%; in [4], 68.1%; in test [5], 60.4%; in test [6], 80%. Also, the growth in [10] was 7.74% (active); in [7], 84.2%; in [8], 83.4%; in test [9], 19.6%.

On to `COc1cc(/C=C2\C(=O)N(CC(O)COc3cc(O)c4c(=O)cc(-c5ccccc5)oc4c3)c3ccccc32)cc(OC)c1O` (configuration not stated), for which the growth in [1] is 88.8%; in test [2], 99.7%; in test [3], 96.5%; in test [4], 87.9%; in [5], 85%; in [6], 82.4%. The growth was 64.1% in [10], 95.4% in test [7], 98% in test [8] and 113% in [9].

For the molecule `Nc1c2c(nc3ccc(Cl)cc13)CC(c1ccccc1)CC2=O` (configuration not stated), the growth in [1] was 58.6%; in test [2], 85%; in test [3] it was 62.1%; in test [4], 53.9%; in test [5], 15.2%; in test [6], 84.6%. Also, the growth in [7] is 56.7%; in [8] it was 55.1%; in test [9], 39.3%.

`Cc1ccc(-c2nc([P+](c3ccccc3)(c3ccccc3)c3ccccc3)c(N3CCOCC3)o2)cc1`: the growth in test [1] was -9.72% (active); in test [2], -2.72% (active); in [3], 7.88% (active); in [4] it was -41.5% (active); in [5] it was 3.34% (active); in test [6], -28.7% (active). The growth in [10] is 0.415% (active); in [7] it was 9.89% (active); in test [8], 15.9%; in test [9], -70% (active).

On to `CCOc1ccc(NC(=O)c2ccoc2COc2ccccc2)cc1`, for which the growth is 103% in test [1]; 111% in test [2]; 99.7% in test [3]; 111% in test [4]; 112% in test [5]; 95.2% in test [6]. The growth in [7] was 103%; in test [8], 105%; in test [9] it was 123%.

For `CC[C@H](CC[C@@H](C)[C@H]1CC[C@H]2[C@@H]3/C(=C/c4cccnc4)C(=O)C4=CC(=O)CC[C@]4(C)[C@H]3CC[C@]12C)C(C)C`, the growth in [1] was 69.3%; in test [2], 87.5%; in [3] it was 98.4%; in test [4], 99.2%; in [5], 98.5%; in [6], 81.6%. Besides, the growth in [10] is 91%; in test [7], 54.4%; in test [8], 105%; in [9] it was 113%.

As for `C[C@@H](C(=O)O)c1ccc2c3cc(Cl)ccc3n(Cc3cc(=O)oc4ccc(Cl)cc34)c2c1`, the growth was 95.6% in test [1]; 103% in test [2]; 86.3% in [3]; 103% in test [4]; 111% in [5]; 108% in test [6]. Moreover, the growth in [7] was 102%; in [8] it was 95.9%; in test [9], 113%.

With `OCC12CCCC(CO)(COC1)C2O` (configuration not stated), the growth in test [1] is 97%; in [2], 99.8%; in test [3] it was 115%; in [4] it was 106%; in test [5], 100%; in test [6], 30.9%. The growth in test [7] was 101%; in [8], 112%.
